{"source": "PubChem BioAssay (Tox21)", "note": "Inconclusive results are not listed. Where a call stands in place of a potency, no number is given. Calls of active or inactive are those of the source. The call rests on the fitted dose curve; in most records, active means well fitted cell-killing curve with a large enough effect in the repeat runs; inconclusive means weak or mixed curves, or effect the other way; inactive means no such curve, though single readings can be large or run the other way. Potency means the concentration at half of the fitted maximal effect."}
{"assay": "qHTS assay to identify small molecule agonists of the farnesoid-X-receptor (FXR) signaling pathway - cell viability counter screen (AID 743218); further: nearly all actives have a fitted effect of over 45% in size", "details": "FXR-bla HEK293T viability, CellTiter-Glo luminescence, 16 h; series mostly up to 62.6 µM", "from_the_text": "U.S. Tox21 Program National Center for Advancing Translational Sciences [NCATS] NIH Chemical Genomics Center [NCGC] U.S. Environmental Protection Agency [EPA] National Institutes of Environmental Health Sciences [NIEHS] National Toxicology Program [NTP] U.S. Food and Drug Administration [FDA] Tox21 Assay Overview: The farnesoid-X-receptor (FXR), a nuclear hormone receptor, is highly expressed in liver, intestine, kidney and adrenal cortex. Natural ligands of FXR are the bile acids (Cholic acid, Chenodeoxy cholic acid etc). FXR is an important regulator of diverse metabolic pathways, including the bile acid homeostasis, lipid and glucose metabolisms. FXR regulates the expression of target genes by binding either as a monomer or as a heterodimer with the retinoid X receptor (RXR). Numerous studies have reported that FXR exerts protective function during cholestasis, diabetes, liver regeneration, and cancer. To identify compounds that activate FXR signaling, GeneBLAzer FXR-UAS-bla HEK 293T cell line (Invitrogen, Carlsbad, CA) containing a beta-lactamase reporter gene under the control of a UAS response element was used to screen the Tox21 10K compound library. The cytotoxicity of the Tox21 compound library against the FXR-bla cell line was tested in parallel by measuring the cell viability using CellTiter-Glo assay in the same wells.\nTox21 Assay Protocol Summary: FXR-bla cells were dispensed at 5000 cells/5uL/well in 1536-well black wall/clear bottom plates using a Multidrop Combi (Thermo Fisher Scientific, Waltham, MA) dispenser. After the assay plates were incubated at 37 C and 5% CO2 for 5 h, 23 nL of compounds dissolved in DMSO, positive controls or DMSO only was transferred to the assay plate by a Pintool station (Kalypsys, San Diego, CA). The assay plates were incubated at 37C for 16 h. After 1 uL of LiveBLAzerTM B/G FRET substrate was added using a Bioraptr Flying Reagent Dispenser (FRD) workstation (Beckman Coulter, Indianapolis, IN), the plates were incubated at room temperature for 2 h, and fluorescence intensity was measured by an Envision plate reader (PerkinElmer, Shelton, CT). For cell viability readout that measures cytotoxicity, 4uL/well of CellTiter-Glo reagent was added into the assay plates using a Bioraptr FRD. After 30 min incubation at room temperature, the luminescence intensity in the plates was measured using a ViewLux plate reader (PerkinElmer)."}
{"smiles": "CC(C)N(C)C", "Potency": "inactive"}
{"smiles": "CC1CCCO1", "note": "(stereo not given)", "Potency": "inactive"}
{"smiles": "FC(F)(F)C(F)(F)C(F)(F)C(F)(F)CCI", "Potency": "inactive"}
{"smiles": "O=C(O)CN1C(=O)c2cccc3cccc(c23)C1=O", "Potency": "inactive"}
{"smiles": "Cc1ccc(S(=O)(=O)NC(=O)NC2CCCCC2)cc1", "Potency": "inactive"}
{"smiles": "Cc1cccc2sc(N)nc12", "Potency": "inactive"}
{"smiles": "Cc1c(C2(c3cc(Br)c(O)c(Br)c3C)OS(=O)(=O)c3ccccc32)cc(Br)c(O)c1Br", "Potency": "16.9 µM (active)"}
{"smiles": "Cc1cc(CCC(=O)OCCOCCOCCOC(=O)CCc2cc(C)c(O)c(C(C)(C)C)c2)cc(C(C)(C)C)c1O", "Potency": "inactive"}
{"smiles": "COc1ccc(-n2nc(C(F)F)cc2-c2ccc(S(C)=O)cc2)cc1", "note": "(stereo not given)", "Potency": "inactive"}
{"smiles": "CCCCCCCCCCCCCOC(=O)CCSCCC(=O)OCCCCCCCCCCCCC", "Potency": "inactive"}
{"smiles": "Cc1ccc2c(c1[N+](=O)[O-])C(=O)c1ccccc1C2=O", "Potency": "inactive"}
{"smiles": "O=C(c1ccccc1)C1CCC1", "Potency": "inactive"}
{"smiles": "Nc1ccc(F)cc1", "Potency": "inactive"}
{"smiles": "CCCCCCCCCCCCCCCC(=O)OCC", "Potency": "inactive"}
{"smiles": "O=C1[C@@H]2[C@H]3CC[C@H](C3)[C@@H]2C(=O)N1CCCCN1CCN(c2ncccn2)CC1", "Potency": "inactive"}
{"smiles": "O=C(O)c1cccc(C[C@@H]2COc3ccc(OCc4nc5cc(F)ccc5s4)cc3[C@@H]2O)c1", "Potency": "inactive"}
{"smiles": "CC(=O)NNC(C)=O", "Potency": "inactive"}
{"smiles": "Nc1ccc(N=Nc2ccc(N)cc2)cc1", "Potency": "inactive"}
{"smiles": "CC(C)CC(O)CC(C)C", "Potency": "inactive"}
{"smiles": "COC(OC)OC", "Potency": "inactive"}
{"smiles": "COc1cc(OC)c2ccc(=O)oc2c1", "Potency": "inactive"}
{"smiles": "CCCCC(CC)COS(=O)(=O)O", "note": "(stereo not given)", "Potency": "inactive"}
{"smiles": "CC(C)c1ccc(C#N)cc1", "Potency": "inactive"}
{"smiles": "O=C(O)CCC(=O)OC[C@@H](NC(=O)C(Cl)Cl)[C@H](O)c1ccc([N+](=O)[O-])cc1", "Potency": "inactive"}
{"smiles": "O=C(CCS)OCC(COC(=O)CCS)(COC(=O)CCS)COC(=O)CCS", "Potency": "inactive"}
{"smiles": "CCCCCCCCCCCCCCN(C)C", "Potency": "inactive"}
{"smiles": "O=C(O)CO", "Potency": "inactive"}
{"smiles": "CCOc1ncc(F)c(=O)[nH]1", "Potency": "inactive"}
{"smiles": "CN=C(N)NC(=O)Nc1c(C)cccc1C", "Potency": "inactive"}
{"smiles": "O=C(c1ccccc1)c1ccc(O)cc1", "Potency": "inactive"}
{"smiles": "CC(=O)C(C)=O", "Potency": "inactive"}
{"smiles": "O=C(Nc1ccc(C(=O)O)c(O)c1)c1ccccc1", "Potency": "inactive"}
{"smiles": "CC[C@H]1OC(=O)[C@H](C)[C@@H](O[C@H]2C[C@@](C)(OC)[C@@H](O)[C@H](C)O2)[C@H](C)[C@@H](O[C@@H]2O[C@H](C)C[C@H](N(C)C)[C@H]2O)[C@](C)(O)C[C@@H](C)/C(=N\\OCOCCOC)[C@H](C)[C@@H](O)[C@]1(C)O", "Potency": "inactive"}
{"smiles": "O=NN(CCCl)C(=O)NCCCl", "Potency": "inactive"}
{"smiles": "CC(C)(O)CCc1ccccc1", "Potency": "inactive"}
{"smiles": "CC(=O)NCCO", "Potency": "inactive"}
{"smiles": "O=C1NC(=O)c2cccc3cccc1c23", "Potency": "inactive"}
{"smiles": "O=C1CC[C@@H](C(=O)O)N1", "Potency": "inactive"}
{"smiles": "O=C(NS(=O)(=O)/C=C/c1ccccc1)c1ccc(F)cc1Cl", "Potency": "inactive"}
{"smiles": "CC(=O)N[C@@H](Cc1ccc(O)cc1)C(=O)O", "Potency": "inactive"}
